Sampled rows, rich in hits. Any-hit rate of the full collection: about 1.5%.
DUSP3 inh – inhibitors of human VHR1 phosphatase (DUSP3) | recombinant VHR phosphatase, pNPP absorbance | inhibition, % at 13.3 µM | actives 0.52% (n = 290,000); in the data active = inhibition above about 50%
Target sequence (P51452 whole entry, looked up): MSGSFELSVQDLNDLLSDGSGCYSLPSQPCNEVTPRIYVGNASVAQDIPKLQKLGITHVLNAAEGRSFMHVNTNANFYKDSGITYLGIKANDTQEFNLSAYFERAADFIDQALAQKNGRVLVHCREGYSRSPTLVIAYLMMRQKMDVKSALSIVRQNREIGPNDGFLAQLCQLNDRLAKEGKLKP
CCHF vOTU inh – CCHFV vOTU protease inhibition. Pep-AMC fluorescence. inhibition, % at 11.5 µM. actives 0.55% (n = 370,000). AID 651958; in the data active = inhibition above about 30%; also: 0% = vehicle wells with enzyme and 100% = no enzyme wells
SSB-PriA inh – K. pneumoniae PriA-SSBct interaction inhibition; AlphaScreen SSBct-PriA binding, biotinylated peptide; inhibition, % at 33 µM; actives 0.6% (n = 430,000); AID 1272365; in the data active = inhibition mostly above about 37%, no sharp cut-off; inactive = mostly below about 20%;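 also: plate controls were negative control peptide for no effect and reference peptide for full effect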
ugtP null kill – growth inhibition of S. aureus ugtP deletion strain; S. aureus RN4220 ugtP deletion, OD600 growth, 16 h; growth inhibition, % (test concentration not listed); actives 0.54% (n = 330,000); in the data active = growth inhibition above about 68%;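 also: plate controls were untreated wells for no effect and antibiotic for full effect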
RN4220 kill – S. aureus RN4220 growth inhibition. OD600, 16 h. inhibition, % (concentration not given with the values). actives 0.33% (n = 330,000); in the data active = inhibition above about 85%;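 also: plate controls were untreated cells for no effect and reference antibiotic for full effect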
Numbers without * were called inactive; i = inactive; · = no result shown; + = active, no number.

SMILES	DUSP3 inh	CCHF vOTU inh	SSB-PriA inh	ugtP null kill	RN4220 kill
CCOC(=O)CCC(=O)NCc1ccc2c(c1)cc(C)n2C	-5	-5	-10	0	8
Cc1cc(C)n(CC(=O)Nc2ccc(Cl)cc2C(F)(F)F)c(=O)c1C#N	·	·	-7	·	·
C/C(=N\NC(=S)Nc1cccc(C)c1)c1cc2ccccc2o1	11	2	·	·	·
CCCCCCCC(=O)N1CCN(c2cc3c(cc2F)c(=O)c(C(=O)O)cn3CC)CC1	-24	-12	7	99*	95*
COCCN(Cc1ccoc1)C(=O)c1ccccc1Br	·	·	1	·	·
COc1ccc(/C=C/C(=O)NCC2COc3ccccc3O2)c(OC)c1 (centres undefined)	14	2	-10	99*	-5
COc1ccccc1C(C)Nc1ccc(S(=O)(=O)N2CCCC2)cc1[N+](=O)[O-] (centres undefined)	·	·	48	·	·
O=S(=O)(O)c1cccc2c(N=Nc3ccc(O)c4ncccc34)cccc12	·	·	62*	-4	35
CC(=O)C1=C(C)Nc2ncnn2C1c1ccc(F)cc1 (centres undefined)	6	11	11	1	1
O=C(Nc1nc(-c2ccccn2)cs1)c1ccccc1	·	·	101*	·	·
Cc1ccc(C2=NS(=O)(=O)N(C)C(C(=O)Nc3ccc4c(c3)OCO4)=C2)cc1	25	8	3	-11	0
N=c1c2c(-c3ccccc3)c(-c3ccccc3)n(Cc3ccccc3)c2ncn1CCO	36	4	11	91*	-3
O=C1NC(=O)/C(=C/C(=O)c2ccccc2)S1	·	·	-5	·	·
COc1cc(N2CCN(S(=O)(=O)c3ccc(NC(C)=O)cc3)CC2)nc(C)n1	·	·	3	·	·
COc1ccc(C(=O)NNc2ccccc2)cc1	-5	-18	-10	6	2
COc1cc(CNC(C)c2ccccc2)cc(Br)c1OCc1ccccc1 (centres undefined)	13	8	-70	-11	-9
CCCNc1nc(SC)nc2c1cnn2CCN	·	·	-9	·	·
Cc1cc(C(=O)COC(=O)c2cc(Cl)ccc2N)c(C)n1Cc1ccco1	4	0	-1	99*	82
COc1cc(O)c(CC=C(C)C)c(O)c1C(=O)CCc1ccc(O)cc1	18	8	-3	92*	73
CCc1ccc(NC(=O)c2c(O)c3ccccc3n(-c3ccccc3)c2=O)cc1	·	·	-10	·	·
O=C(Nc1ccc(N2CCOCC2)c(Cl)c1)c1ccc([N+](=O)[O-])o1	10	-5	-10	96*	65
O=C(CF)NC(Nc1cccc2cccnc12)C(Cl)(Cl)Cl (centres undefined)	6	5	73*	-7	8
FC(F)(F)c1ccc(CN2CCCCCC2)cc1	52*	-15	-3	14	8
COC(=O)C1=C(c2ccccc2OCc2ccccc2)CC2CCC1N2C(=O)NCc1ccc(F)cc1 (centres undefined)	·	·	·	12	-3
Cc1nc(N2CCCC2)nc(C)c1NS(=O)(=O)c1cccc(C(F)(F)F)c1	·	·	10	·	·
SMILES	DUSP3 inh	CCHF vOTU inh	SSB-PriA inh	ugtP null kill	RN4220 kill
COC1(CNS(=O)(=O)CC23CCC(CC2=O)C3(C)C)CCSC1 (centres undefined)	·	·	40*	·	·
O=C1C(Cl)=C(Cl)C(=O)C(Cl)(Cl)C1(Cl)Cl	·	·	-7	·	·
O=[N+]([O-])c1ccc(NC(=S)NCCc2ccc(Cl)cc2)cc1	-16	13	13	100*	101*
O=C(C1=CN(c2ccc(Cl)c(C(F)(F)F)c2)c2ccccc2S1(=O)=O)N1CCCC1	·	·	-14	·	·
CSc1ccccc1C(=O)NCc1cc(-c2cccs2)n(C2CCCC2)n1	·	·	-26	·	·
Cc1cc(CCNC(=O)c2ccc3nsnc3c2)on1	·	·	2	·	·
O=C(Nc1nc(-c2ccccn2)cs1)C1(n2cnnn2)CCCCC1	·	·	158*	·	·
CC(=O)c1ccc(NC(=O)N2C[C@H]3C[C@H](C2)c2cccc(=O)n2C3)cc1	·	·	1	·	·
COC(CNC(=O)c1ccc(N2CCc3ccccc32)c([N+](=O)[O-])c1)OC	4	-3	48*	-12	1
Cc1nn(-c2cc(C)c3ccccc3n2)c2c1C1C(C2)C1(C)C (centres undefined)	9	-1	-9	83*	-3
CN(C)c1ccc(/C=C2/C(=O)N(c3ccc([N+](=O)[O-])cc3)N=C2N2CCOCC2)cc1	5	·	·	·	·
CCOC(=O)c1nn(-c2ccc(OC)cc2)c(=O)c2c(N)scc12	-9	17	8	-3	11
O=C(O)c1ccccc1NS(=O)(=O)c1ccc(NN=Cc2ccccc2F)c([N+](=O)[O-])c1	·	17	-1	92*	5
Cc1c(C(=O)NCC(O)Cn2ccccc2=O)cnn1-c1ccccc1 (centres undefined)	·	·	-8	·	·
O=C(Nc1cccnc1)C1CN(C(=O)c2ccc3c(c2)OCO3)C1	·	·	-15	·	·
CCOc1ccc(N2C(=O)Nc3ccccc3C2(O)C(=O)NCc2ccc(C)cc2)cc1 (centres undefined)	26	-10	-3	+	100
CCOc1ccc(C=NNc2ccc(S(=O)(=O)Nc3ccccc3C(=O)O)cc2[N+](=O)[O-])cc1	·	·	17	91*	-6
COc1ccc(N2C(=O)[C@@H]3[C@H](C2=O)[C@H]2c4ccccc4C=CN2[C@@H]3C(=O)Nc2ccccc2)cc1	8	9	2	-3	-1
c1ccc(-c2nc3ccc(Cc4ccc5nc(-c6ccccn6)[nH]c5c4)cc3[nH]2)nc1	·	·	88*	·	·
COc1cccc(OC)c1C(=O)N1CCN(c2ccc(-c3ccc(C)cc3)nn2)CC1	·	·	-5	·	·
O=C(Oc1c(CN2CCOCC2)cc(Cl)c2cccnc12)c1ccco1	·	·	101*	·	·
CC(C)Oc1ccc(Cc2cnc(N)nc2N)cc1	6	-2	-1	91*	17
CCCCCCCCSCc1ccc(O)c2ncccc12	·	·	73*	·	·
CC(=Cc1ccc(C(=O)O)cc1)c1ccc2c(c1)C(C)(C)CCC2(C)C	·	·	·	99*	77
O=C(O)C[C@H](CC(=O)Nc1ccc2c(c1)N(C(=O)c1cccs1)CC2)c1cccs1	·	·	-16	·	·
SMILES	DUSP3 inh	CCHF vOTU inh	SSB-PriA inh	ugtP null kill	RN4220 kill
COc1cccc(C=NNc2ccc(S(=O)(=O)Nc3ccccc3C(=O)O)cc2[N+](=O)[O-])c1O	·	·	19	23	-5
CCCN(CCC)c1ccc(C(=S)N2CCN(C(=S)Nc3ccccc3)CC2)cc1	·	·	-2	·	·
Cc1ccccc1Oc1cc(-n2ncc(Cl)c(Cl)c2=O)ncn1	15	0	-4	92*	58
COCCCn1c(SCc2nc(-c3ccccc3)no2)nc2cc3c(cc2c1=O)OCO3	·	·	-7	·	·
Cc1cccc(OC2CCN(C(=O)NCc3cccs3)CC2)n1	·	·	-10	·	·
Cc1cc(N2C(=O)C(O)=C(C(=O)c3ccco3)C2c2ccc(O)cc2)no1 (centres undefined)	13	12	-2	-8	-20
c1ccc(-c2ccc3[nH]ccc3c2)cc1	·	5	-13	14	-3
O=[N+]([O-])c1cccc(-c2csc(=Nc3ccccc3)n2N2CCOCC2)c1	·	·	64*	·	·
CN(C)c1ccc(/C=C/C=C/c2sc3ccccc3[n+]2C)cc1	-1	-11	40*	·	·
CCn1cc(C(=O)O)c(=O)c2cc(F)c(N3CCNCC3)cc21	16	·	·	·	·

Screens from PubChem.
